This is a sample that favours compounds with a hit; in the whole collection about 1.2% have one here.
BRCA1 expr up: qHTS Assay to Identify Small Molecule Activators of BRCA1 Expression; MCF7-BRCA1-FFLuc reporter, luminescence, 48 h; response scale: scaled: vehicle 0%, 10 µM genistein 100%; Potency, µM (top dose mostly 46.1 µM), without a hit: at the top dose activation, most hits filed as activators; actives 1.1% (n = 380,000); AID 624202, 2012; also: potency is read from the fitted curve at half-maximal effect; nearly all actives have a fitted effect of over 80% in size
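Luminescence from a BRCA1-driven firefly luciferase in MCF7 cells was the read-out, taken 15 min after substrate addition following 48 h compound exposure at 37 °C. Data were normalized to a 10 microM genistein control and DMSO vehicle.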
TSG101-PTAP inh: qHTS Assay for Iinhibitors of HIV-1 Budding by Blocking the Interaction of PTAP/TSG101. 340,000 tested, under 10 active. Potency, µM (highest dose often 115 µM), for the others: at the highest dose activity change, negative = inhibition, usual class: inhibitors. AID 493005, 2010. Fluorescence polarization, FITC-PTAP peptide / Tsg101 binding. Tumor susceptibility gene 101 protein (Homo sapiens), Q99816; active = well fitted inhibition curve with a large enough effect in the main read-out, with a control signal flat, not every such curve was filed as active; inconclusive = small, poorly fitted or top-dose-only effect, or effect the other way, or a change in a side signal; inactive = no such curve, though single readings can be large or run the other way; also: potency is read from the fitted curve at half-maximal effect; % of control where 0% means no effect
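Compounds were pin-transferred onto Tsg101 binding domain (10 uM final) in HEPES pH 7.5 buffer, then FITC-PTAP peptide was added at 50 nM final. After 20 min at RT, polarization reported peptide displacement across a qHTS concentration series.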
TSHR antag: Antagonists of the Thyroid Stimulating Hormone Receptor: HTS campaign | Thyrotropin receptor (Homo sapiens), P16473 | TSHR-expressing cells, TSH-stimulated cAMP HTRF, 2 h; active compounds read low | activity change, negative = inhibition, % at 11.5 µM | actives 0.2% (n = 330,000) | AID 504810, 2011;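 active = activity change below a set negative limit, meaning inhibition stronger than a set level, cut at about -70% in these data; inconclusive = activity change between two set negative limits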; also: % is scaled to controls: 0 for no effect and ±100 for the full control effect
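Antagonism was scored as loss of TSH-driven cAMP in TSHR cells, stimulated with 4nM TSH (EC80) for 2 hours at 37 deg C and detected by homogeneous HTRF competition immunoassay.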
ASM inhibitor: Inhibitors of Secretory Acid Sphingomyelinase (S-ASM): qHTS; Sphingomyelin phosphodiesterase (Homo sapiens), P17405; placental ASM, HMU-PC fluorogenic substrate, 60 min; Potency, µM (doses to about 57.5 µM), without a hit: at the top dose activity change, negative = inhibition, actives largely listed as inhibitors; actives 0.006% (n = 340,000); AID 504937, 2011; also: potency is read from the fitted curve at half-maximal effect
Target sequence (P17405 47-631 limits assumed): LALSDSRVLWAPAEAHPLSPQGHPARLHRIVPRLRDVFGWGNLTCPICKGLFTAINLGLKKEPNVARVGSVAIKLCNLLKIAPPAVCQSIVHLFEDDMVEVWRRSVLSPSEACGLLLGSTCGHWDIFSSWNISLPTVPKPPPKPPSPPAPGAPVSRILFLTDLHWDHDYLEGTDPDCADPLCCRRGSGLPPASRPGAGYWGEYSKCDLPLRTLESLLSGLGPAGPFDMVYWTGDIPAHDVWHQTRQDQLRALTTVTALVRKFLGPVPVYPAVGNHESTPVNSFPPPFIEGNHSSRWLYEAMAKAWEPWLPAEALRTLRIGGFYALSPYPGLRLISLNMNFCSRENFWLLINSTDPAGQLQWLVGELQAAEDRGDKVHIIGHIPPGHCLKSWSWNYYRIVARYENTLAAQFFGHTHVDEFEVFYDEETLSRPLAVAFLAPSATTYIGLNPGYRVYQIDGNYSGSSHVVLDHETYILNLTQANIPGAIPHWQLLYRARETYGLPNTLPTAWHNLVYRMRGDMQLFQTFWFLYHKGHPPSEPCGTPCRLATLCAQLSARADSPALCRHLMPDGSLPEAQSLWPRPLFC
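qHTS format. ASM enzyme prepared from human placenta hydrolyses the fluorogenic substrate HMU-PC0 (9 uM final) over 60 min at 37 °C after a 10 min compound preincubation.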
Anesthetic bind: qHTS Assay for Identification of Novel General Anesthetics; Ferritin light chain (Equus caballus), P02791; apoferritin/1-aminoanthracene competitive binding, fluorescence; Potency, µM (titrated, usually from 77.5 µM), for inactives: at the highest dose activity change, negative = displacement, most hits filed as inhibitors; actives 0.074% (n = 350,000); also: potency is read from the fitted curve at half-maximal effect; % is scaled to controls: 0 for no effect and ±100 for the full control effect; nearly all actives have a fitted effect of over 20% in size
Target sequence (P02791 2-175 limits assumed): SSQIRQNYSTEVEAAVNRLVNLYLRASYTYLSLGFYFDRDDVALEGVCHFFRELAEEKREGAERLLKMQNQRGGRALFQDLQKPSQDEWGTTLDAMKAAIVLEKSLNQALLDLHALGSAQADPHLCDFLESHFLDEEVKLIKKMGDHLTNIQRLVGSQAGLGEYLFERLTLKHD
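10 uM apoferritin + 50% sat. 1-AMA, PBS; cpd 10 min RT; Ex380/Em535 endpoint; normalized to free probe vs complex; 4-param Hill fit; propofol titration as pos. ctrl.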
* hit, by the source's call; i = inactive; ? = inconclusive; / = no result shown. Unless noted, calls follow the shape of the dose curve; as a rule, active = well fitted curve in the direction sought with a large enough effect; inconclusive = small, poorly fitted or top-dose-only effect, or another doubt; inactive = no such curve, though single readings can be large; an effect the other way counts as inactive or inconclusive.

SMILES | BRCA1 expr up | TSG101-PTAP inh | TSHR antag | ASM inhibitor | Anesthetic bind
Cc1cc(N/N=C/c2ccc3c(c2)OCO3)nc2ccccc12 | 12.6µM* | 0.0% | 0.4 | 316.2% | 1.2%
CCOC(=O)c1c(C)[nH]c(/C(C)=N/NC(=O)c2cccnc2)c1C | 30.9% | / | / | / | /
O=C(CSc1cccc[n+]1[O-])Nc1cc([N+](=O)[O-])ccc1Cl | -3.0% | -1.7% | 54.0 | 1.0% | -0.8%
O=C(COc1ccc(Cl)cc1Br)NC(=O)NC1CCCC1 | 12.6µM* | -2.5% | -6.9 | -3.0% | /
CCCc1ccc2oc(C(=O)NCCc3nc(C(=O)OCC)cs3)c(C)c2c1 | -8.5% | -3.9% | -15.4 | ? | -5.1%
Clc1ccc(N/N=C/c2ccncc2)cc1Cl | 7.08µM* | -4.0% | -14.1 | -0.2% | 4.0%
COc1cccc2oc3cc(C#Cc4ccccn4)ccc3c(=O)c12 | 8.91µM* | -1.9% | -13.1 | 68.9% | -1.2%
C[C@]12CC[C@@H](O)C[C@@H]1CC[C@@H]1[C@@H]2CC[C@]2(C)C=CC[C@@H]12 | / | / | / | / | -15.1%
CCCCNc1nc(C#N)nc(Nc2ccccc2)n1 | / | / | / | / | -0.2%
c1ccc(C(OC2CCCN(CCc3ccc4c(c3)OCO4)C2)c2ccccc2)cc1 (stereo not given) | / | / | / | / | 0.1%
O=C(NC1CCCCCCC1)c1c(O)c2ccccc2[nH]c1=O | 10µM* | -3.8% | 5.6 | 1.4% | -7.7%
CCCCCCSc1ccc(-c2nc3ccccn3c2NCCCC)cc1 | 12.5% | -4.6% | 0.3 | i | /
OC(CN1CCNCC1)Cn1c2ccc(Br)cc2c2cc(Br)ccc21 (stereo not given) | / | / | / | / | -5.4%
COc1ccc(NC(=O)CN2CCC(C)CC2)c([N+](=O)[O-])c1 | 62.5% | -7.1% | 5.5 | -9.6% | -4.1%
CC(=O)c1cccc(NC(=O)c2cc(-c3cccs3)on2)c1 | 10µM* | 0.8% | 7.1 | 1.0% | 7.7%
COc1cc2c(NC3CCN(C)CC3)nc(N3CCCN(C)CC3)nc2cc1OCCCCCCN(C)C | -36.8% | / | / | / | /
O=C(Nc1cccc(O)c1)c1cc(-c2cccs2)on1 | 43.1% | 0.9% | -6.4 | -1.2% | -0.1%
Cc1nn(-c2ccc(N3CCCCC3)nn2)c(C)c1CCC(=O)Nc1ccc(F)c(F)c1 | 2.24µM* | -7.6% | -0.2 | -1.2% | -2.4%
CCCn1c(/C=C/c2ccccc2)nc2ccccc21 | 20.8% | -7.0% | 6.4 | 177.5% | -1.7%
O=C1OC(c2cc(I)c(O)c(I)c2)(c2cc(I)c(O)c(I)c2)c2ccccc21 | / | / | / | / | -12.6%
Fc1ccc(Nc2ccc(-c3ccc(F)cc3)nn2)cc1 | 5.62µM* | -4.7% | -36.3 | 0.0% | -16.0%
CCC(C)c1ccc(NC(=O)CSc2nncn2N)cc1 (stereo not given) | ? | -2.0% | -6.0 | -0.9% | ?
Cc1ccc(NS(=O)(=O)c2cc(-c3cnc(C4CC4)o3)ccc2C)cc1Cl | / | / | / | / | 41.2%
COc1cc(Cl)ccc1OCc1cc(C(=O)N2C[C@@H]3CCC[C@H]2C3)no1 | ? | -1.0% | 8.4 | / | ?
CC(C)NC(=O)c1[nH]nc2c1CCc1ccccc1-2 | 2µM* | -5.2% | -5.1 | 1.9% | 2.3%
SMILES | BRCA1 expr up | TSG101-PTAP inh | TSHR antag | ASM inhibitor | Anesthetic bind
CCOC(=O)c1nn(-c2ccc3ccccc3c2)cc1O | 2.82µM* | -3.7% | -0.3 | 7.4% | ?
CCNc1nc(-c2ccc(Cl)cc2)cs1 | 2.82µM* | -9.4% | 15.3 | 0.2% | ?
COc1ccc(CNCc2cc(C)c(OC)cc2C)c(OC)c1 | -0.5% | -2.0% | -128.6* | 2.4% | -3.4%
CCC1(c2ccc(OC)cc2)NC(=O)N(C)C1=O (stereo not given) | / | / | / | / | -8.1%
Cc1cccc(Nc2nc3c(s2)CCCC3)c1 | 10µM* | -0.3% | -0.3 | -0.8% | ?
c1ccc2c(c1)NC1(CCCCCC1)n1c-2nc2ccccc21 | 2.82µM* | -4.5% | 4.8 | 429.3% | 41.5%
CCCc1ccc(-c2c(C)sc(N)c2C#N)cc1 | -43.1% | -6.9% | -11.7 | -16.6% | 35.5µM*
O=C(c1cnn2c1NC(=C1CC1)C=C2C(F)F)N1CCc2ccccc21 | -43.0% | / | / | / | /
Cc1noc(C)c1C(=O)Nc1nc2ccccc2s1 | 6.31µM* | -4.0% | -6.3 | -4.8% | /
O=C(O)C1NCCN(C(=O)c2ccc3c(ccc4ccccc43)c2)C1C(=O)O (stereo not given) | / | / | / | / | -7.0%
C=C1C=CS(=O)(=O)N(Cc2ccccc2)C1 | / | / | / | / | 0.5%
CN(C)/C=N/c1ncc(C(=O)c2ccc(-c3ccccc3)cc2)s1 | -66.1% | -5.6% | -4.8 | 129.8% | -23.8%
CN(C)/C=N/c1ncc(C(=O)c2ccccc2)s1 | 5.62µM* | 0.6% | -6.8 | 52.5% | -3.3%
COc1ccc(OC)c(C2=Nn3c(nnc3-c3cccc(OC)c3OC)SC2)c1 | / | / | / | / | -20.3%
CCN(c1ccc(NC(=O)COC(=O)c2cc3ccccc3oc2=O)cc1)C(C)C | 3.7% | -0.6% | -10.0 | 1.4% | -21.9%
Cc1ccc(Nc2ncnc3nc[nH]c23)cc1 | 11.2µM* | / | / | / | /
COc1ccc(NC(=O)CSc2nnc3c(n2)[nH]c2ccc(S(=O)(=O)N(C)C)cc23)c(OC)c1 | 11.8% | / | / | / | /
CC1(C(=O)O)CCCN1C(=O)c1ccc(Cl)cc1Cl (stereo not given) | 2.8% | / | / | / | /
O=C(COC(=O)c1cc2ccccc2oc1=O)Nc1ccc(F)cc1F | 10µM* | -10.6% | 3.2 | -0.1% | -1.8%
N#Cc1ccccc1NC(=O)c1ccc2c(Cl)c3c(nc2c1)CCCC3 | 6.31µM* | -1.8% | 3.8 | -13.9% | -12.9%
